BAZ2B inh: BAZ2B (human) inhibition; AID 504333; Q9UIF8; AlphaScreen BAZ2B-H3K14Ac peptide displacement; Potency, µM (titrated, usually from 114 µM), actives largely listed as inhibitors; actives 4.4% (n = 360,000); further: nearly all actives have a fitted effect of over 60% in size
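Multi-concentration screen (max 110 uM) measuring displacement of acetylated histone H3 peptide from BAZ2B by AlphaScreen, using 50 nM protein, 50 nM peptide and 10 ug/mL streptavidin donor plus Ni-chelate acceptor beads.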
L3MBTL1 inh: L3MBTL1 (human) inhibition; Q9Y468; AlphaScreen L3MBTL1–H3K9me1 peptide binding; Potency, µM (titrated, usually from 57.1 µM), hits mostly inhibitors; actives 0.66% (n = 230,000); AID 485360; further: nearly all actives have a fitted effect of over 60% in size
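AlphaScreen proximity signal between nickel-chelate acceptor and streptavidin donor beads (final 10 ug/mL) reports binding of 50 nM L3MBTL1 to 75 nM biotin-H3 K9me1 peptide; complex incubated with compounds 30 min at room temperature; cefsulodin titration as control.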
JMJD2A Tudor inh: inhibitors of human JMJD2A Tudor domain; AlphaScreen JMJD2A-Tudor / H3K4me3 peptide binding; Potency, µM (doses to about 114 µM), hits mostly inhibitors; actives 4.4% (n = 390,000); O75164; further: nearly all actives have a fitted effect of over 50% in size
HP1b chromo inh: inhibitors of HP1-beta chromodomain binding to methylated histone tails. AlphaScreen HP1-beta / biotin-H3K9me3 peptide binding. Potency, µM (highest dose often 114 µM), actives largely listed as inhibitors. actives 0.56% (n = 390,000). AID 540317; further: nearly all actives have a fitted effect of over 70% in size
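AlphaScreen: HP1-beta (50 nM) preformed 30 min with biotin-H3(1-18)K9me3 peptide (50 nM) in PBS pH 7.4, 0.01% Tween-20. Compound added for 30 min at RT, then streptavidin donor/nickel chelate acceptor beads (10 ug/mL) for 30 min.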
VDR inh: vitamin D3 receptor (human) inhibition; actives 0.93% (n = 400,000); P11473; VDR-SRC2-3 peptide fluorescence polarization, 2 h; Potency, µM, hits mostly inhibitors
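Two reagent solutions held at 4 deg C in the dark were dispensed, compounds pinned at 23 nl, and the mixture incubated 2 h at room temperature. Read-out: fluorescence polarization of VDR–SRC2-3 peptide binding.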
PLK1 PBD inh: inhibitors of human PLK1 polo-box domain binding; P53350; Plk1 PBD binding of FITC phosphopeptide, fluorescence polarization; actives 2.8% (n = 360,000); Potency, µM, usual class: inhibitors; further: series mostly up to about 57 µM; nearly all actives have a fitted effect of over 65% in size
Hits are given with their value; - = inactive; ? = inconclusive; . = not tested or not shown; [ ] = another dose, or the depositor's remark. An excerpt weighted towards active compounds, which were near 6.9% of everything screened. The call rests on the fitted dose curve; in most records, active means well fitted curve in the direction sought with a large enough effect; inconclusive means small, poorly fitted or top-dose-only effect, or another doubt; inactive means no such curve, though single readings can be large; an effect the other way counts as inactive or inconclusive.

SMILES	BAZ2B inh	L3MBTL1 inh	JMJD2A Tudor inh	HP1b chromo inh	VDR inh	PLK1 PBD inh
FC(F)(F)c1ccc(CN2CCN(Cc3ccco3)CC2)cc1	-	-	-	-	-	-
CCc1ccc(NC(=O)CSc2nc3c(c(=O)[nH]2)CN(Cc2ccc(C)cc2)CC3)cc1	-	.	-	-	-	.
CC(C)Cn1c(-c2ccc(Br)o2)n[nH]c1=S	-	-	-	-	-	-
NCCCN(Cc1ccccc1)c1ccc(Br)cn1	.	.	-	-	-	.
CCOC(=O)c1cc2c(=O)n3ccccc3nc2n(Cc2ccco2)c1=NC(=O)c1cccnc1	?	-	?	-	?	-
N#CCCn1c(=O)c(-c2ccc(F)cc2)nc2cnc(N3CCNCC3)nc21	.	.	.	.	-	.
O=C(O)COc1ccc(/C=N/NC(=O)c2ccc(-c3csc(Nc4ccc(Cl)cc4)n3)cc2)cc1	4µM	.	8.9µM	20µM	-	?
COc1cc(/C=C2\SC(=S)N(NC(=O)c3ccc(O)c(OC)c3)C2=O)ccc1O	35µM	.	56µM	50µM	-	-
Cc1ccc(NC(=O)c2cc3c(=O)[nH]c4ccccc4c3n2C)cc1F	.	.	?	-	-	.
Cc1nc(-c2ccc(NC(=O)/C=C\C(=O)O)cc2)cs1	-	-	?	-	-	21µM
COc1cc2c(cc1OC)CN(C(=O)CSC1=NCCS1)CC2	.	.	.	.	.	-
CN(C)C(CNC(C(=O)Nc1ccc([N+](=O)[O-])cc1Br)c1ccccc1)c1ccccc1 (stereo unspecified)	.	-	35µM	?	-	-
COC(=O)c1c(C)n(-c2ccccc2)c2ccc(O)cc12	-	-	?	-	-	-
N#Cc1ccccc1NC(=S)NC(=O)c1cccnc1	-	.	-	-	-	12µM
CC(C)(C)c1cc(CN2CCCC(O)C2)c(O)c(C(C)(C)C)c1 (stereo unspecified)	79.4µM	.	?	-	-	-
CC1CC(C)CN(CC(C)(C)NS(=O)(=O)c2ccccc2)C1 (stereo unspecified)	50.1µM	-	22.4µM	?	-	-
CCN(CC)c1ccc(CNC(=O)C/C(C)=N/NC(=O)COc2ccc(C)cc2Br)cc1	45µM	.	?	?	-	-
CC1(C(=O)NS(=O)(=O)Cc2ccccc2C(F)(F)F)CCN1C(=O)c1ccco1 (stereo unspecified)	.	.	.	.	.	-
O=C(NC1CC(=O)N(c2cccc(F)c2)C1)c1cc2ccccc2o1 (stereo unspecified)	-	.	-	-	-	.
COc1ccc(CNC(=O)CCc2c(C)nn(-c3ccc(N4CCCCC4)nn3)c2C)c(OC)c1	-	.	89µM	-	-	.
Cc1ccc(N2CC(NC(=O)c3ccc(S(=O)(=O)N4CCCC4)cc3)CC2=O)cc1C (stereo unspecified)	-	.	-	-	-	.
Cc1ccc(CNc2ccc3c(c2)OCO3)c(C)c1	44.7µM	.	.	.	.	.
COc1ccc(N=Nc2nc3cc(Br)c(Br)cc3n2C)c(OC)c1	35µM	?	32µM	45µM	-	?
COc1ccc([C@H]2C[C@@H](O)C[C@@H](CCn3cc(-c4ccccc4)nn3)O2)cc1	.	.	.	.	.	-
Cc1cc(C(=O)NNC(=S)NC(=O)/C=C/c2ccccc2Cl)n[nH]1	22.4µM	.	50.1µM	-	-	?
SMILES	BAZ2B inh	L3MBTL1 inh	JMJD2A Tudor inh	HP1b chromo inh	VDR inh	PLK1 PBD inh
CC1(C)O[C@@H]2C[C@H]3[C@H]4C[C@H](F)C5=CC(=O)CC[C@]5(C)[C@@H]4[C@H](O)C[C@]3(C)[C@]2(C(=O)CO)O1	.	.	.	.	-	.
CN(C)CCOCCOc1ccccc1-c1ccccc1	20µM	-	2.82µM	?	-	-
CCCCC(c1nnnn1C1CCCC1)N1CCN(C(=O)c2ccco2)CC1 (stereo unspecified)	79µM	.	-	-	-	-
COc1cc(/C=C2\SC(=S)N(N3CCOCC3)C2=O)ccc1O	-	.	-	-	-	?
CC(C)COP(=O)(c1ccc(N(C)C)cc1)C(O)c1ccccn1 (stereo unspecified)	.	-	1.3µM	-	-	-
CCOC(=O)c1c(C)[nH]c(C(=O)CSc2ccccc2)c1C	-	-	-	-	-	-
CCS(=O)(=O)N1CCC(C(=O)Oc2ccc(Br)cc2)CC1	-	-	-	-	-	-
O=C(O)c1ccc(Cl)c2c1C1C=CCC1C(c1ccccn1)N2 (stereo unspecified)	25µM	.	.	.	.	.
O=C(NCCCn1ccnc1)C(F)(F)C(F)(F)C(=O)NCCCn1ccnc1	20µM	?	?	-	-	-
COc1ccccc1Nc1nc(N)nc(CN2CCCCCC2)n1	13µM	?	-[11.4 µM]	-	-	?
CCc1ccc(NC(=O)c2ccc3[nH]c(C)c(C)c3c2)cc1	-	.	-	-	-	.
O=C(CC1C=Cc2ccccc2N1C(=O)c1ccccc1)c1ccccc1 (stereo unspecified)	-	.	-	-	-	-
COC(=O)CCC(=O)Nc1cc(S(=O)(=O)Nc2ccc(Cl)cc2)ccc1N1CCOCC1	-	-	-	?	-	15µM
CC(C)OC(=O)c1cc2c(OC[C@@H](O)CNC(C)(C)C)cccc2[nH]1	.	.	.	.	-	.
Cc1ccc(NC2c3ncccc3C(=O)N2c2ccccc2C)cc1C (stereo unspecified)	20µM	?	11.2µM	-	-	6.7µM
COc1cccc(C2c3c(ncn(-c4ccccc4C#N)c3=N)Oc3ccc4ccccc4c32)c1 (stereo unspecified)	.	.	56.2µM	.	.	.
C(=C\c1ccccc1)/C=N/N1CCN(Cc2ccccc2)CC1	35.5µM	-	50.1µM	?	-	-
COc1ccc(OC)c(CNC(=O)CCc2c(C)nc3c(c2C)c(=O)n(C)c(=O)n3C)c1	-	.	-	-	-	.
COc1cc(-c2nc(S(=O)(=O)c3ccc(C)cc3)c(N3CCOCC3)o2)cc(OC)c1OC	?	-	?	-	79.4µM	-
COC(=O)c1cc(NC(=O)c2ccccc2)c(=O)oc1C	-	.	-	-	-	?
Cc1ccc(S(=O)(=O)NCCC(=O)N2CCC(Cc3ccccc3)CC2)cc1	-	-	-	-	-	-
CN1CCc2c(sc(NC(=O)c3ccc([N+](=O)[O-])o3)c2C(N)=O)C1	35µM	.	?	-	-	-
CN(C)CCOc1ccccc1-c1ccccc1	25.1µM	.	0.891µM	?	-	-
NC(=O)c1ccc[n+]([C@@H]2OC(COP(=O)([O-])OP(=O)(O)OCC3OC(n4cnc5c(N)ncnc54)C(O)C3O)C(O)C2O)c1 (stereo partly specified)	.	.	.	.	-	.
CCCOCC(O)CCc1n[nH]c(=S)n1-c1ccccc1 (stereo unspecified)	-	-	50.1µM	-	-	-
O=C(c1ccccc1)N1CCN(C(=O)c2ccc([N+](=O)[O-])cc2)CC1	-	-	-	-	-	-
O=c1[nH]c(=O)n2c(c1-c1ccccc1)OC(CBr)C2 (stereo unspecified)	.	.	.	.	.	-
C=CCn1c(Cc2ccccc2)n[nH]c1=S	-	?	3.5µM	-	-	-

Screening data as filed in PubChem.
